# Results filed as inconclusive are left out. Where a call stands in place of a potency, no number is given. Activity calls are given as the source filed them. The call rests on the fitted dose curve; in most records, active means well fitted curve in the direction sought with a large enough effect; inconclusive means small, poorly fitted or top-dose-only effect, or another doubt; inactive means no such curve, though single readings can be large; an effect the other way counts as inactive or inconclusive.
# Key:
# CP215 = assay: qHTS profiling for inhibitors of Plasmodium falciparum proliferation (AID 504749); further: nearly all actives have a fitted effect of over 60% in size; further: potency means the concentration at half of the fitted maximal effect; details: P. falciparum in erythrocytes, SYBR Green DNA, 72 h; series mostly up to 28.7 µM
# Outline: (§1)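 P. falciparum-infected erythrocytes (0.3% parasitemia, 2.5% hematocrit final) were exposed to compounds for 72 h at 37 C in 5% CO2, then lysed with SYBR Green buffer overnight at room temperature; parasite DNA fluorescence was normalized to artemisinin and DMSO controls.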
# CP286 = assay: as above; details: P. falciparum in erythrocytes, SYBR Green DNA, 72 h; series mostly up to 28.7 µM
# Outline: as §1
# [1] = target: DNA dC->dU-editing enzyme APOBEC-3G (Homo sapiens) (UniProt Q9HC16); assay: qHTS for inhibitors of Vif-A3G interactions: Validation (AID 588379)
# Sequence of DNA dC->dU-editing enzyme APOBEC-3G (Homo sapiens) (Q9HC16 whole entry, looked up): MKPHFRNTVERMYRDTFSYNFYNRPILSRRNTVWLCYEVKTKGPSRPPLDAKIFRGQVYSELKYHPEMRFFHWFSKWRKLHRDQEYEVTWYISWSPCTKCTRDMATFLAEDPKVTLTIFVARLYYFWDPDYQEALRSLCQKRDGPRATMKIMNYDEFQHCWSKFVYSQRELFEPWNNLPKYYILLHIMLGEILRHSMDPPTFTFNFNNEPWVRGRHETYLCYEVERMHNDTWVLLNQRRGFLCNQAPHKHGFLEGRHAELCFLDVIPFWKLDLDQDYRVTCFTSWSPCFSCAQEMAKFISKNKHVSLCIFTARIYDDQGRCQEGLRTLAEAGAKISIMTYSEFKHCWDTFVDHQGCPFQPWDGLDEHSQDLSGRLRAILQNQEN
# Outline: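 HeLa cells stably expressing Vif and A3G-eYFP, 700 cells/well, incubated overnight at 37 deg C, then exposed to compound overnight at 37 deg C. Inhibition of Vif-mediated degradation read as increased yellow fluorescence (Ex 488/Em 500-530) by laser-scanning cytometry.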
# CP268 = assay: qHTS profiling for inhibitors of Plasmodium falciparum proliferation (AID 504749); further: nearly all actives have a fitted effect of over 60% in size; further: potency means the concentration at half of the fitted maximal effect; details: P. falciparum in erythrocytes, SYBR Green DNA, 72 h; series mostly up to 28.7 µM
# Outline: as §1
# CP291 = assay: as above; details: P. falciparum in erythrocytes, SYBR Green DNA, 72 h; series mostly up to 28.7 µM
# Outline: as §1
# CP297 = assay: as above; details: P. falciparum in erythrocytes, SYBR Green DNA, 72 h; series mostly up to 28.7 µM
# Outline: as §1
# CP305 = assay: as above; details: P. falciparum in erythrocytes, SYBR Green DNA, 72 h; series mostly up to 28.7 µM
# Outline: as §1
# ECU = assay: as above; details: P. falciparum in erythrocytes, SYBR Green DNA, 72 h; series mostly up to 28.7 µM
# Outline: as §1
# GB4 = assay: as above; details: P. falciparum in erythrocytes, SYBR Green DNA, 72 h; series mostly up to 28.7 µM
# Outline: as §1
# P93_24 = assay: as above; details: P. falciparum in erythrocytes, SYBR Green DNA, 72 h; series mostly up to 28.7 µM
# Outline: as §1
# TAB109 = assay: as above; details: P. falciparum in erythrocytes, SYBR Green DNA, 72 h; series mostly up to 28.7 µM
# Outline: as §1
# [2] = Confirmation and Secondary Assay for Modulators of Hemoglobin Beta Chain Splicing at IVS2 654 locus (AID 910);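 further: per-well total GFP intensity by laser scanning cytometry after 2-day treatment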
# Outline: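 HeLa cells stably carrying EGFP interrupted by mutant beta-globin IVS2-654 intron (CMV-driven) were treated with compound for 2 days at 37C; corrected splicing was scored as total peak GFP intensity per well (488 nm excitation, 500-520 nm emission).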
# [3] = target: Pyruvate kinase PKM (Homo sapiens) (UniProt P14618); assay: qHTS Assay for Inhibitors of Human Muscle Pyruvate Kinase (AID 958)
# Sequence of Pyruvate kinase PKM (Homo sapiens) (P14618 whole entry, looked up): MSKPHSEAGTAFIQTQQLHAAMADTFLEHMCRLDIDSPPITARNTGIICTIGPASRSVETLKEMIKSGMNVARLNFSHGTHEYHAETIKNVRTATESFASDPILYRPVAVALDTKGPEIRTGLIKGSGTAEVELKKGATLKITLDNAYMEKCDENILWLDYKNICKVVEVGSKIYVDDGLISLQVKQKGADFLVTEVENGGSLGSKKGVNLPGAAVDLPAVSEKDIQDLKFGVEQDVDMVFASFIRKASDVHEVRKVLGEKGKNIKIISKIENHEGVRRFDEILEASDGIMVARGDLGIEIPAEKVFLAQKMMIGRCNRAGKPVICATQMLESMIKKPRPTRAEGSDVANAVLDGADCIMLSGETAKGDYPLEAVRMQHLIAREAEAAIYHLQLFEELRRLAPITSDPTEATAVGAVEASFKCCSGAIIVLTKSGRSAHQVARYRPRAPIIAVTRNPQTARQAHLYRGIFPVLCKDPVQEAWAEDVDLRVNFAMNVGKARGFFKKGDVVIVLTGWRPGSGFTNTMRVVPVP
# Outline: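 Luminescence from a luciferase ATP-detection/stop reagent reported PKM2 activity. Reactions contained 0.1 nM purified human enzyme, 0.5 mM PEP, 0.1 mM ADP and 7 mM MgCl2 at pH 7.2, run 1 h at RT.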
# [4] = target: Pyruvate kinase (Leishmania mexicana) (UniProt Q27686); assay: qHTS Validation Assay for Activators of Leishmania Mexicana Pyruvate Kinase (AID 959)
# Sequence of Pyruvate kinase (Leishmania mexicana) (Q27686 2-499 E452W): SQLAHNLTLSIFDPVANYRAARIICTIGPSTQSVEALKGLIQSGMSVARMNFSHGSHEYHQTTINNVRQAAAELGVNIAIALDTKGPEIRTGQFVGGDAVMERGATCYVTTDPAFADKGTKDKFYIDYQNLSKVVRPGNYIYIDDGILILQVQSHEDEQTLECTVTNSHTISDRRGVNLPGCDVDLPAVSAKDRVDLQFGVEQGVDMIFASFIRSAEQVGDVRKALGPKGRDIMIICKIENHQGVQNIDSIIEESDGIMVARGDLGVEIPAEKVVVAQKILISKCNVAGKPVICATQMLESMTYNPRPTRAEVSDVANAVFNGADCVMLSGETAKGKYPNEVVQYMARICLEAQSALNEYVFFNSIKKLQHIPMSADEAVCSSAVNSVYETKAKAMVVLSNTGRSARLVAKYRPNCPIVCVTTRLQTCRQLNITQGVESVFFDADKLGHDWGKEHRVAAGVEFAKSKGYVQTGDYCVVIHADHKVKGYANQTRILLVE
# Outline: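 qHTS eight-point titrations against 0.2 nM LmPYK (E451W) in imidazole buffer pH 7.2 with 0.5 mM PEP, 0.1 mM ADP; 1 h, room temperature. Readout: PKLight luminescence, normalized to neutral DMSO wells.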
compound,measurement,setting,value
OC[C@H](S)CS,Potency,CP215,inactive
same,Potency,CP286,3.16 µM (active)
Oc1ccc([C@@H]2CNCCc3c2cc(O)c(O)c3Cl)cc1,outcome,[1],inactive
C[N+]1(C)[C@@H]2CC(OC(=O)[C@@H](CO)c3ccccc3)C[C@@H]1[C@H]1O[C@H]12 (stereo partly drawn),Potency,CP268,inactive
same,Potency,CP286,inactive
same,Potency,CP291,inactive
same,Potency,CP297,inactive
same,Potency,CP305,inactive
same,Potency,ECU,inactive
same,Potency,GB4,inactive
same,Potency,P93_24,inactive
same,Potency,TAB109,inactive
N=c1ccn2c(n1)O[C@@H]1[C@@H](O)[C@H](CO)O[C@H]12,outcome,[2],inactive
C(=C/c1ccccc1)/CN1CCN(C(c2ccccc2)c2ccccc2)CC1,Potency,CP268,inactive
same,Potency,CP305,inactive
same,Potency,ECU,inactive
same,Potency,P93_24,inactive
same,Potency,TAB109,inactive
N[C@H](COP(=O)(O)O)C(=O)O,Potency,CP215,inactive
same,Potency,CP268,inactive
same,Potency,CP286,inactive
same,Potency,CP291,inactive
same,Potency,CP297,inactive
same,Potency,CP305,inactive
same,Potency,ECU,inactive
same,Potency,GB4,inactive
same,Potency,P93_24,inactive
same,Potency,TAB109,inactive
CC(=O)N1CCN(c2ccc(OC[C@@H]3CO[C@@](Cn4ccnc4)(c4ccc(Cl)cc4Cl)O3)cc2)CC1,Potency,CP291,inactive
same,Potency,CP297,inactive
O=C1O/C(=C\Br)CC[C@@H]1c1cccc2ccccc12,outcome,[3],inactive
N.N.N.N.N.N.N.N.N.N.N.N.N.N.O.O.[Ru].[Ru].[Ru],Potency,[4],inactive
Nc1nc(Cl)nc2c1ncn2[C@@H]1O[C@@H](CO)[C@@H](O)[C@H]1O,outcome,[2],inactive
